This passage reports Inhibition results from ChEMBL document CHEMBL4513141, “CO-ADD screening of NIH (USA) - Clinical Collection” (2021).

Potency and affinity values are given separately.

The assay relates to Cryptococcus neoformans. Particulars: Concentration 20 uM; ASSAY_TEST Inhibition of Fungal Growth; detection method Resazurin; Absorption (OD600-OD570); plate type 384well; NBS; CORNING #3640.
With `CCOC(=O)C1=C(C)NC(C)=C(C(=O)OC)C1c1cccc([N+](=O)[O-])c1` (centres undefined) [NITRENDIPINE], the Inhibition is -6.79%.

In the case of `CN(C)CCCSc1ccccc1NC(=O)/C=C/c1ccccc1.Cl.O`, the Inhibition is reported as -8.97%. Take `CN1C(C(=O)Nc2ccccn2)=C(O)c2ccccc2S1(=O)=O.O`: the Inhibition was -5.24%. As for `Nc1ccc(S(=O)(=O)c2ccc(N)cc2)cc1` [DAPSONE], the figure is 0.91%.

In the case of `Cl.O=c1n(CCCN2CCN(c3cccc(Cl)c3)CC2)nc2ccccn12` [TRAZODONE HYDROCHLORIDE], the Inhibition is reported as -5.73%. As for `CCC(=O)OCC(=O)[C@@]1(OC(=O)CC)[C@@H](C)C[C@H]2[C@@H]3CCC4=CC(=O)C=C[C@]4(C)[C@@]3(Cl)[C@@H](O)C[C@@]21C` [BECLOMETHASONE DIPROPIONATE], the figure is 1.67%. With `CN(C)CC[C@@H](c1ccc(Cl)cc1)c1ccccn1.O=C(O)/C=C\C(=O)O` [DEXCHLORPHENIRAMINE MALEATE] the figure was -7.42%; with `COc1ccc2[nH]c([S+]([O-])Cc3ncc(C)c(OC)c3C)nc2c1` (centres undefined) [OMEPRAZOLE], -26.65%. With `NNC(=O)c1ccncc1` [ISONIAZID] the figure was -3.6%. With `CC1CCN(CCCC(=O)c2ccc(F)cc2)CC1.Cl`, the Inhibition is given as -4.29%. With `CC(C)NCC(O)COc1ccc(CC(N)=O)cc1` (centres undefined) [ATENOLOL] the figure was 1.62%; with `CCN(CC)CCOC(=O)C1(C2CCCCC2)CCCCC1.Cl` [DICYCLOMINE HYDROCHLORIDE], -0.13%; with `CCOc1cc(CC(=O)N[C@@H](CC(C)C)c2ccccc2N2CCCCC2)ccc1C(=O)O` [REPAGLINIDE], -6.91%. As for `CC(C)(C)NC(=O)[C@@H]1C[C@@H]2CCCC[C@@H]2CN1C[C@@H](O)[C@H](Cc1ccccc1)NC(=O)[C@H](CC(N)=O)NC(=O)c1ccc2ccccc2n1.CS(=O)(=O)O` [SAQUINAVIR MESYLATE], the figure is -6.99%. With `NS(=O)(=O)c1cc2c(cc1Cl)NCNS2(=O)=O` [HYDROCHLOROTHIAZIDE] the figure was -7.59%; with `COc1cc(C(=O)NS(=O)(=O)c2ccccc2C)ccc1Cc1cn(C)c2ccc(NC(=O)OC3CCCC3)cc12` [ZAFIRLUKAST], 1.96%. Regarding `C[C@]12CCC(=O)C=C1CC[C@@H]1[C@@H]2[C@@H](O)C[C@@]2(C)[C@H]1CC[C@]2(O)C(=O)CO` [HYDROCORTISONE], the Inhibition is recorded as -3.64%.

Turning to `O=c1c(O[C@@H]2O[C@H](CO)[C@@H](O)[C@H](O)[C@H]2O)c(-c2ccc(O)c(O)c2)oc2cc(O)cc(O)c12` [ISOQUERCETIN], the Inhibition is 3.22%. With `COc1ccnc(C[S+]([O-])c2nc3cc(OC(F)F)ccc3[n-]2)c1OC.O.[Na+]` (centres undefined) [PANTOPRAZOLE SODIUM] the figure was -26.37%; with `Nc1ccn([C@H]2CC[C@@H](CO)O2)c(=O)n1` [ZALCITABINE], -0.26%. With `C[C@]12CC[C@@H]3c4ccc(O)cc4CC[C@H]3[C@@H]1CC[C@@H]2O` [ESTRADIOL] the figure was -4.05%; with `CC(=O)OCC(=O)NCCCOc1cccc(CN2CCCCC2)c1.Cl` [ROXATIDINE ACETATE HYDROCHLORIDE], -4.65%. `CN1CCCC(n2nc(Cc3ccc(Cl)cc3)c3ccccc3c2=O)CC1.Cl` (centres undefined) [AZELASTINE HYDROCHLORIDE]: the Inhibition is 4.19%. With `NS(=O)(=O)c1cc2c(cc1C(F)(F)F)NC(Cc1ccccc1)NS2(=O)=O` (centres undefined) [BENDROFLUMETHIAZIDE] the figure was -1.07%. Consider `COc1cc2nc(N3CCN(C(=O)C4CCCO4)CC3)nc(N)c2cc1OC` (centres undefined) [TERAZOSIN], for which the Inhibition came to 0.02%.

Regarding `CC(CN1c2ccccc2Sc2ccccc21)N(C)C.Cl` (centres undefined) [PROMETHAZINE HYDROCHLORIDE], the Inhibition was -6.2%. With `CS(=O)(=O)OCCCCOS(C)(=O)=O` [BUSULFAN] the figure was -1.79%. With `Cc1occc(=O)c1O` [MALTOL], the Inhibition is listed as -2.15%. With `CN(C)c1nc(N(C)C)nc(N(C)C)n1` [ALTRETAMINE] the figure was -7.07%; with `CC(=O)O[C@]1(C(C)=O)CC[C@H]2[C@@H]3C[C@H](C)C4=CC(=O)CC[C@]4(C)[C@H]3CC[C@@]21C` [MEDROXYPROGESTERONE ACETATE], -5.46%; with `Cc1c(C(=O)NN2CCCCC2)nn(-c2ccc(Cl)cc2Cl)c1-c1ccc(I)cc1`, -5.99%. With `Cc1nc(=O)c2cc(CN(C)c3ccc(C(=O)N[C@@H](CCC(=O)O)C(=O)O)s3)ccc2[nH]1` [RALTITREXED], the Inhibition is reported as -0.58%.

In the case of `C[C@H]1[C@@H](OC(=O)CCC(=O)O)O[C@@H]2O[C@@]3(C)CC[C@H]4[C@H](C)CC[C@@H]1[C@@]24OO3`, the Inhibition was -1.11%. With `COc1c2occc2cc2ccc(=O)oc12` [METHOXSALEN] the figure was -0.09%.

As a reminder, the Inhibition is the drop in the measured response relative to a control, in per cent.
